High-throughput results: PubChem BioAssay, several laboratories
CSC inhib – cancer stem cell inhibition. inhibition, % at 7.5 µM. 300,000 compounds, 1.1% hits. cancer stem cell-like cells viability, luminescence; in the data active = inhibition above about 75%; inconclusive = no clear call, values can overlap the other calls; tested in HMLE shEcad cells
Beta apoptosis – blocks beta cell apoptosis; INS-1E cytokine-induced death, ATP luminescence, 48 h; percent of positive-control rescue, neutral wells zero; 300,000 compounds, 0.8% hits; AID 435005; protection from apoptosis, % (concentration not given with the values);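 active = Every replicate reaches about 75%, or at least half do and their mean reaches it too, limit read from the data; inconclusive = At least half of replicates reach the limit but their mean does not; inactive = Under half of replicates reach the limit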;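 note: 0% = cytokine-treated negative control wells and 100% = positive control rescue; higher means more ATP so stronger rescue from cytokine killing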
PP1 inh – PP1-alpha (human) inhibition in PP5 counter-screen | purified PP1alpha, OMFP fluorescence | inhibition, % at 6.7 µM | P62136 | 320,000 compounds, 0.9% hits;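 active = inhibition above the mean inhibition of all tested compounds plus 3 SD, computed separately for each screening campaign, cut at about 15% in these data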
Target sequence (P62136 whole entry, looked up): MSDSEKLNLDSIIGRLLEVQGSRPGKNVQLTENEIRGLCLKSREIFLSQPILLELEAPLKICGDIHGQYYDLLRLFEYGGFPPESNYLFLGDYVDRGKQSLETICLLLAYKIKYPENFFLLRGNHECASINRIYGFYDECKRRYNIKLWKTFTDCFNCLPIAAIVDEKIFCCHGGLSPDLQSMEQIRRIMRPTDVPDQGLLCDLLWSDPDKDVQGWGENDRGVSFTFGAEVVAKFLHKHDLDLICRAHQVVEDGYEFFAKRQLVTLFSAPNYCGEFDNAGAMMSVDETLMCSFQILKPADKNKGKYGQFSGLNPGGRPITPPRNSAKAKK
SKKanGAS inh – blocks kanamycin growth of S. pyogenes SKKanGAS strain; BacTiter-Glo, 6 h; inhibition, % at 7.5 µM; 300,000 compounds, 1.3% hits;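 active = mean replicate score, as percent of positive control median, at least 50; inconclusive = mean below 50 but one replicate at or above 50; inactive = mean and every replicate below 50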;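 note: strain carries kanamycin resistance gene driven by streptokinase promoter and grows in 40 µg/ml kanamycin; loss of luminescence reflects streptokinase promoter inhibition or plain growth inhibition; 0% = median of DMSO wells and 100% = positive control at its reference dose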
PP5 inh – blocks human protein phosphatase 5 activity. inhibition, % at 6.7 µM. purified PP5c, OMFP substrate fluorescence. 320,000 compounds, 0.18% hits. P53041. AID 1987;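 active = inhibition above the campaign's mean inhibition across all tested compounds plus 3 SD, cut at about 9.5% in these data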;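 note: 0% = DMSO only and 100% = 100 µM cantharidin control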
Starred values were filed as active, the others as inactive; ? = inconclusive; / = no result given. Most compounds without a hit are left out; they make up all but 3.1% or so of the library.

SMILES | CSC inhib | Beta apoptosis | PP1 inh | SKKanGAS inh | PP5 inh
O=c1[nH]c(=O)n(-c2ccc(F)cc2)c2c1C(C(F)(F)F)(C(F)(F)F)N=C(c1ccc(F)cc1)N2 | / | 76* | 1 | 4 | 0
Cc1c(CCC(=O)O)c(=O)oc2cc3occ(-c4ccc(Br)cc4)c3cc12 | -5 | 8 | 10 | 77* | -1
CCCCCCCNC(=O)C1(CC2CC(c3cccc(Br)c3)=NO2)CCN(C(=O)Cc2ccc(F)cc2)CC1 (stereo not given) | 11 | 3 | 10 | / | 4
Cc1[nH]n(-c2nc(-c3ccc(Cl)cc3)cs2)c(=O)c1N=Nc1ccc(O)cc1 | -2 | 52 | 1 | 61* | 2
CCOc1cccc(C2C(C(=O)c3ccc(C)o3)=C(O)C(=O)N2Cc2ccncc2)c1 (stereo not given) | -2 | -6 | 5 | 4 | -3
Cc1cc(C)c2c(N=NN3CCCCC3)[nH]nc2n1 | -1 | / | 0 | 4 | 0
Oc1ccc(CCNc2ncnc3ccc(Cl)cc23)cc1 | 86* | 107* | -6 | 2 | -1
Cc1cc(C)c2c(C)[nH]nc2n1 | 43 | 162* | 1 | 4 | 1
COc1cc(/C=C2\CCC/C(=C\c3ccc(O)c(OC)c3)C2=O)ccc1O | 100* | -24 | 2 | 65* | 3
O=C1C2CCCN2c2ccc(S(=O)(=O)N3CCOCC3)cc2N1Cc1cccc(C(F)(F)F)c1 (stereo not given) | -1 | 6 | 30* | 4 | 1
CC(C)(C)c1cc(CCC(=O)Nc2ccncc2)cc(C(C)(C)C)c1O | 0 | -3 | -1 | 2 | 3
CCn1c(C)nc2cc(C(=O)N/N=C/c3cccc(O)c3O)ccc21 | -5 | 76* | 7 | 3 | 2
Cc1[nH]n(-c2ccccc2)c(=O)c1N=Nc1nccs1 | 29 | 5 | 6 | 94* | 2
Nc1c(C(=O)Nc2ccc(S(=O)(=O)N3CCCC3)cc2)sc2nc3cc4c(cc3cc12)CCC4 | 6 | 100* | -2 | 7 | 1
CCc1c(C)nc2cc(-c3cc(OC)cc(OC)c3)nn2c1N1CCCC1 | 83* | 10 | -2 | 18 | 4
Cc1ccc(Sc2ccc(CN3CCCC3)cc2[N+](=O)[O-])cc1 | 1 | 5 | -1 | -21 | -1
CCOc1ccc(NC(=O)CNC(=O)c2ccc([N+](=O)[O-])cc2)cc1 | 0 | 1 | -5 | 1 | -1
COc1ccc(C(=O)N/N=C/c2ccc(OC(=O)c3ccccc3)cc2)cc1 | 12 | 1 | 6 | 3 | -2
O=C(OCc1cc(=O)n2ccsc2n1)c1ccc(O)cc1O | / | 0 | 4 | / | 3
Cc1cc(NC2CCCCC2)nc(NCc2ccccc2)n1 | 16 | 104* | 6 | -4 | 0
CC(C)N(Cc1ccccc1)S(=O)(=O)c1ccc(F)cc1 | -9 | 47 | 3 | 4 | 1
Cc1noc(C)c1COC(=O)C1CCN(S(=O)(=O)c2c(Cl)cccc2Cl)CC1 | -10 | -4 | -4 | 0 | -1
Clc1cccc(Nc2nc(-c3ccncc3)cs2)c1 | ? | -26 | 17* | -10 | 3
COC(=O)C1N2C(=O)[C@@H](NC(=O)COc3ccccc3)[C@H]2SC1(C)C (stereo not given in full) | 1 | -2 | 5 | 96* | 4
COc1cc2ccccc2cc1C(=O)Nc1sc2c(c1C(N)=O)CCN(C(C)C)C2 | 95* | 112* | 6 | 1 | 7
SMILES | CSC inhib | Beta apoptosis | PP1 inh | SKKanGAS inh | PP5 inh
Cc1ccc2c(c1)N(C)/C(=C/c1cccc[n+]1CCO)S2 | 7 | 98* | 0 | 1 | 2
CN1CCN(c2ccc(CNS(=O)(=O)c3ccccc3)cc2)CC1 | 33 | -9 | -1 | -3 | 1
Cc1cc(C)cc(NC(=O)CSc2ccc(-c3ccccn3)nn2)c1 | 96* | 24 | -2 | -9 | 4
Cc1ccccc1NC(=O)CN1C(=O)S/C(=C\c2cccn2-c2cccc(C(=O)O)c2)C1=O | 2 | 2 | 1 | 3 | 4
O=C(CCCN1C(=O)/C(=C/c2ccc(F)cc2)SC1=S)NC1CCS(=O)(=O)C1 (stereo not given) | -8 | -27 | 4 | 0 | 1
COc1ccc(CCNC(=O)CN2C(=O)NC(C)(c3ccc([N+](=O)[O-])cc3)C2=O)cc1 (stereo not given) | -12 | -4 | -2 | 2 | -1
CC12CC3(C)CC(C)(C1)CC(C(=O)NC1=NCCS1)(C2)C3 | 2 | -8 | 0 | 84* | 4
Cc1cnc(C(=O)OCC(=O)Nc2ncc(Cl)cc2Cl)cn1 | / | -7 | -1 | / | 0
Cc1cc(Cl)ccc1OCC(=O)NNC(=O)C1CCCO1 (stereo not given) | -8 | -2 | -2 | -11 | 2
CC(C)=CCc1c(O)ccc2c1OC(c1ccc(O)c(O)c1)CC2=O (stereo not given) | 45 | 0 | 1 | 4 | 3
N#Cc1ccc(COc2cccc3cccnc23)cc1 | -2 | -6 | 1 | 5 | 1
C=C(C)COc1ccc(-c2[nH]ncc2Oc2ccc(OC)cc2)c(O)c1 | ? | -9 | 3 | 56* | 0
CN1/C(=C\C(=S)Nc2ccccc2)C(C)(C)c2ccccc21 | -2 | 120* | 1 | -11 | 5
Cc1ccc(NC(=O)c2c(C(F)(F)F)nn(C)c2SCc2cccc(C(F)(F)F)c2)cc1C | 36 | 88* | -5 | 11 | 8
COc1ccc(/C=C/C(=O)c2ccc3c(c2)OCO3)c(OC)c1 | -2 | 6 | -3 | -1 | 1
C/C(=N\NC(=O)c1cccc(Cl)c1)C1C(=O)c2ccccc2C1=O | 93* | 10 | 3 | 18 | 4
O=C1Nc2cc(Cl)ccc2Nc2cscc21 | -28 | 0 | -1 | 7 | -1
CC1CC(C)(C)NC(=S)N1CCCC(=O)N1CCN(c2ccc(F)cc2)CC1 (stereo not given) | 1 | 0 | -3 | -9 | 2
CCN(CC)c1ccc(NC2=C(Cl)C(=O)c3ccccc3C2=O)cc1 | 106* | 1 | 2 | / | 3
O=C(OCC(=O)N1CCOCC1)c1cc(=O)[nH]c2ccccc12 | -11 | -2 | / | / | /
O=C(/C=C/c1ccc(F)cc1)NC(=S)Nc1ccccc1O | 7 | 6 | / | -5 | /
CCN1C(=O)CS/C1=N\S(=O)(=O)c1ccc(Cl)cc1 | 6 | 0 | -2 | 5 | 0
CCN(CC)CCNC(=O)c1ccc2c(c1NCCO)C(=O)c1ccccc1C2=O | 55 | 116* | -2 | 51* | 0
CCOC(=O)C1=C(CSc2nc3c(cc2C#N)CN(C)CC3)OC(N)=C(C#N)C1c1ccc(F)cc1 (stereo not given) | -18 | -11 | 16* | 16 | 5
